Bioassay records: PubChem BioAssay, National Center for Advancing Translational Sciences (NCATS)
An excerpt weighted towards active compounds, which were near 21% of everything screened.
ELG1 DNA repair – ELG1-dependent DNA repair inhibition; HEK293T ELG1-luciferase reporter, luminescence, 16 h; DNA damage induced by 5-fluorouridine; Potency, µM (top dose mostly 46.1 µM), without a hit: top-dose activity change, negative = inhibition, actives largely listed as inhibitors; 330,000 compounds, 2.3% hits; note: potency is the fitted concentration of half-maximal effect; nearly all actives have a fitted effect of over 55% in size
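Quantitative HTS, concentration-response format. 2,000 cells/well co-treated with 5-fluorouridine and compound, 16 hr in 5% CO2 at 37 °C; ONE-Glo luminescence read after 30 min.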
DT40 TDP1 CPT – DT40-hTDP1 cell growth loss with CPT | 420,000 compounds, 12% hits | AID 686979 | Potency, µM (doses to about 46.2 µM), without a hit: at the top dose activity change, negative = growth inhibition, hits mostly inhibitors | chicken DT40 Tdp1-/-;hTDP1 cells + 20 nM CPT, ATP luminescence, 48 h; note: potency is the fitted concentration of half-maximal effect; nearly all actives have a fitted effect of over 55% in size
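Cell growth measured by CellTiter-Glo luminescence after a minimum 48 h, 37 C compound exposure with 20 nM CPT in Tdp1-knockout DT40 cells stably expressing hTDP1, seeded 400/well; qHTS titration format.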
VP16 counter – Gal4-VP16 reporter inhibition counter-screen. 310,000 compounds, 3.5% hits. AID 2546. Drosophila S2 Gal4-VP16 UAS-luciferase, luminescence, 20 h. Potency, µM (series often up to 53.6 µM), for the others: at the top dose activity, negative = inhibition, usual class: inhibitors;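 note: Gal4-VP16 expression switched on by copper sulfate through the metallothionein promoter; potency is the fitted concentration of half-maximal effect; nearly all actives have a fitted effect of over 50% in size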
TDP1 cell noCPT – qHTS for Inhibitors of human tyrosyl-DNA phosphodiesterase 1 (TDP1): qHTS in cells in absence of CPT. DT40 Tdp1-/- hTDP1 cells, no CPT, ATP luminescence, 48 h. Potency, µM (highest dose often 46.2 µM), without a hit: at the top dose activity change, negative = growth inhibition, usual class: inhibitors. 420,000 compounds, 15% hits; note: potency is the fitted concentration of half-maximal effect; nearly all actives have a fitted effect of over 55% in size
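Stably hTDP1-transfected Tdp1-null chicken DT40 cells were treated with library compounds minus camptothecin and grown for at least 48 hr at 37 °C, after which cellular ATP was quantified by luminescence.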
IL-1B inflam inh – inhibitors of inflammasome signaling (IL-1 beta secretion); activity change, % at 57.5 µM; 360,000 compounds, 4.7% hits; THP-1 LPS/ATP IL-1B secretion, AlphaLISA, 16 h; active compounds read low; in the data active = activity change below about -50%; inconclusive = mostly about -30% to -49%
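THP-1 cells pretreated 1 hr with compounds (up to 57.5 uM final), then stimulated with LPS (250 ng/mL final) plus ATP (1.25 mM final); secreted IL-1B measured by AlphaLISA after 16 hr, decreased signal indicating inhibition.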
RORg inh – inhibitors of mouse ROR gamma transcriptional activity; P51450; Drosophila S2 Gal4-RORgamma UAS-luciferase reporter, 20 h; Potency, µM (series often up to 53.6 µM), inactives show top-dose activity change, negative = inhibition, actives largely listed as inhibitors; 310,000 compounds, 5.4% hits; AID 2551; note: potency is the fitted concentration of half-maximal effect; nearly all actives have a fitted effect of over 60% in size
Target sequence (P51450 whole entry, looked up, the tested form may be a part): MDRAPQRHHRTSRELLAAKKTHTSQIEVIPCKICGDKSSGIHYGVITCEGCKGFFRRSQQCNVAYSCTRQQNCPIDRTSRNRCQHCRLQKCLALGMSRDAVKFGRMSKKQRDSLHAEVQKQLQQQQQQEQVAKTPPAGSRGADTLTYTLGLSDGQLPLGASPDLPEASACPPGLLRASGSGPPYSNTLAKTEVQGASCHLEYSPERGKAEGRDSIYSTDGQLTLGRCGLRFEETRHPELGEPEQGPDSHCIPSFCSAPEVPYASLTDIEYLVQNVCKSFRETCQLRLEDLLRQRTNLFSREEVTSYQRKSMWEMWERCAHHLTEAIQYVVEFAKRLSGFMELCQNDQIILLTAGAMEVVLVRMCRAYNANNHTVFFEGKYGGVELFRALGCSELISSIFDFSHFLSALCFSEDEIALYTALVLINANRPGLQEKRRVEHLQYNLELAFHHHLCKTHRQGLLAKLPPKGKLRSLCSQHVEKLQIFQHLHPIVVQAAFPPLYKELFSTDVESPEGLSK
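Luminescence from a UAS-regulated Photinus luciferase reporter in stably transfected Drosophila Schneider cells is measured; decreased signal marks ROR gamma inhibition. Fusion expression is induced by 700 uM copper sulfate for 20 hr.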
The depositor's hits bear a star; i = inactive; ? = inconclusive; / = no result shown; [ ] = another dose, or the depositor's remark. Unless noted, calls come from the whole dose curve; as a rule, active = well fitted curve in the direction sought with a large enough effect; inconclusive = small, poorly fitted or top-dose-only effect, or another doubt; inactive = no such curve, though single readings can be large; an effect the other way counts as inactive or inconclusive. % is set by controls: 0 for no effect and ±100 for the full control effect.

SMILES	ELG1 DNA repair	DT40 TDP1 CPT	VP16 counter	TDP1 cell noCPT	IL-1B inflam inh	RORg inh
CCC(C(=O)NCc1ccc(OC)c(OC)c1)n1nc(C)c2c(C)n(-c3ccc(C)cc3)nc2c1=O (stereo not drawn)	/	16µM*	/	23µM*	/	/
Cc1nc2ccc(S(=O)(=O)NCC(=O)Nc3ccc(F)cc3F)cc2s1	/	17%	/	-11%	/	/
COCCCNC(=S)NC1CCCCC1	7%	1%	?	?	i	11µM*
CC[C@@H](C)[C@@H](O)[C@H](C)C(=O)[C@H](C)/C=C(\C)C[C@H](C)[C@@H]1OC(=O)[C@H]1CC	/	/	1%	/	/	18%
CCN(CC)C(=O)CSc1nc2ccc(NC(=O)CSc3nnc(COc4ccccc4C)n3C)cc2s1	8.2µM*	?	4%	?	-13	-14%
CNC(=O)c1c(NC(=O)C(C)C)sc2c1CCC2	1%	-28%	-12%	?	18	4%
CCc1nc2c(c(=O)[nH]1)C(CC)(CC)Cc1ccccc1-2	26%	8%	-16%	-28%	5	?
CC(=O)OCC(NC(=O)C(C)NC(=O)OC(C)(C)C)C1OC(n2cc(C)c(=O)[nH]c2=O)C(OC(C)=O)C1OC(C)=O (stereo not drawn)	/	/	1%	/	/	-1%
O=C(O)CN1C2=NCCCN2c2ccccc21	-4%	15%	-10%	2%	21	-15%
O=C(O)c1cccc(NC(=S)NC(=O)C(c2ccccc2)c2ccccc2)c1	1%	-14%	1%	0%	9	-6%
O=c1cc(CN2CCN(c3ccccc3)CC2)nc2scc(-c3ccccc3)n12	?	?	-3%	23µM*	42	10%
CCOC(=O)/C(=N\Nc1ccccc1Cl)N1CCN(Cc2ccccc2)CC1	6%	?	-1%	?	-18	?
O=C(O)c1sc2cc(C(F)(F)F)cnc2c1-c1ccccc1	-7%	-10%	1%	-12%	0	-14%
Brc1ccc2c(c1)OCCOCCOc1cc(Br)ccc1OCCOCCOCCO2	21µM*	5.2µM*	16%[0.365 µM]	2.9µM*	-56*	?
COc1cccc(C(C)NC(=O)C2CCCC2)c1 (stereo not drawn)	-13%	-1%	-5%	0%	23	-13%
COc1cc(NC(C)=O)c2ncccc2c1Br	/	-17%	/	?	-25	/
Cc1cc(F)ccc1C(O)c1ncc(-c2cccc(F)c2)[nH]1 (stereo not drawn)	/	-9%	/	?	-17	/
CN(CC1CCCO1)S(=O)(=O)c1ccc(C(=O)N2CCN(c3ccccc3)CC2)cc1 (stereo not drawn)	23µM*	28%	-11%	4%	3	34%
Cc1cccc(-n2c(C)cc(/C=C3/C(=N)N4C(c5ccccc5)=CSC4=NC3=O)c2C)c1	0%	?	-5%	21µM*	16	-2%
O=C(Cc1n[nH]c(=O)c2ccccc12)NCc1ccc(Cl)cc1	5%	?	8%	-18%	35	36%
CC(C)Oc1ccc(C(=O)Nc2cccc(S(=O)(=O)N3CCCC3)c2)cc1	23µM*	29µM*	/	21µM*	?	/
O=C(NCC1CCCO1)C(c1cccs1)N(Cc1ccccc1Cl)C(=O)c1ccc(-c2ccccc2)[nH]1 (stereo not drawn)	?	?	-16%	23µM*	?	25%
CC(=O)Nc1ccc(C(=O)CCl)cc1	-11%	1.5µM*	?	2.1µM*	-104*	4.5µM*
Cc1cccc(NC(=O)CCCn2nc(C)c3c(C)n(-c4ccccc4)nc3c2=O)c1C	/	1%	/	-28%	/	/
Cc1ccc(CNC(=O)c2cc(C3CC3)nc3c2cnn3C(C)C)cc1	?	?	/	18µM*	-30	/
SMILES	ELG1 DNA repair	DT40 TDP1 CPT	VP16 counter	TDP1 cell noCPT	IL-1B inflam inh	RORg inh
CCOc1cc(/C=N/NC(N)=O)ccc1OC(=O)c1ccc(C)cc1	-2%	/	1%	/	/	-13%
O=C(Cc1ccc(Br)cc1)NCCc1ccc(Cl)cc1Cl	6%	-25%	10%	?	-60*	?
O=C1NN=C(c2ccccc2)CC1c1c[nH]c2ccccc12 (stereo not drawn)	-4%	?	?	-16%	6	26%
CCCCC1CC2=C(C(=O)OC(C)(C)O2)C(c2cccc3ccccc23)O1 (stereo not drawn)	/	?	/	23µM*	-23	/
O=C(CNC(=O)c1ccco1)OCC(=O)c1ccc2ccccc2c1	-3%	4%	-1%	1%	3	-6%
O=C(NC(=S)Nc1ccc(CN2CCOCC2)cc1)c1ccc(-c2cccc(Cl)c2)o1	?	16µM*	14µM*	7.3µM*	?	3.2µM*
C/C=C/c1ccc(OC(C)[C@@H](O)c2ccc(O)c(OC)c2)c(OC)c1 (stereo partly drawn)	/	-16%[9.04 µM]	-8%	-16%[9.04 µM]	/	36%
C/C(=N\NC(=O)c1ccc2c(c1)OCCO2)c1ccccc1	?	19%	7.9µM*	1%	22	5.6µM*
COC(=O)c1ccc(C2c3c(oc4ccccc4c3=O)C(=O)N2CCCN2CCOCC2)cc1 (stereo not drawn)	-5%	21µM*	-4%	?	-21	?
Cc1cc(C(=O)N/N=C/c2cc(Br)ccc2OC(=O)c2ccccc2Cl)n[nH]1	?	5.8µM*	?	4.6µM*	78	14µM*
Cn1c2ccccc2c(=O)c2ccc(C#Cc3ccccn3)cc21	?	?	16µM*	?	-17	11µM*
N/C(=N\OC(=O)c1ccc(Cl)cc1)c1[nH]ncc1Br	?	-13%	?	-19%	-10	?
CC(=O)Nc1ccc(-c2csc(NC(=O)c3ccc(C)o3)n2)cc1	-21%	13µM*	8%	9.2µM*	?	24%
CC(C)c1ccc2c(c1)NC(c1ccncc1)=NC(c1cccs1)=N2	/	?	/	16µM*	/	/
Cc1ccc(NC2Nc3cc(C)nn3S2)c(C)c1 (stereo not drawn)	?	-1%	?	-10%	43	3.5µM*
Cc1ccc(S(=O)(=O)N2CCN(C(=O)c3cc(S(=O)(=O)N4CCOCC4)c(Cl)cc3Cl)CC2)cc1	/	?	/	?	14	/
